Laboratory results as given in PubChem BioAssay (NCI).
The panel holds about 83,000 compounds, 20% with a hit somewhere; the sample as a whole holds those more often.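 Assay: single dose, 48 h. Readout: percent growth (0 = no net growth; negative = cell death). Active: <10.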 Activity calls are given as the source filed them.

How the values were obtained:
Test in all cases: NCI-60 one-dose screen, 48 h (100 = growth as untreated, 0 = no growth, -100 = all killed)
Details in all cases: 10 µM unless noted
HCT-15 colon = system: HCT-15 colon
HT29 colon = system: HT29 colon
SNB-75 CNS = system: SNB-75 CNS
SNB-19 CNS = system: SNB-19 CNS
U251 CNS = system: U251 CNS
PC-3 prostate = system: PC-3 prostate
SK-MEL-5 melanoma = system: SK-MEL-5 melanoma
UACC-62 melanoma = system: UACC-62 melanoma
LOX IMVI melanoma = system: LOX IMVI melanoma
SK-MEL-28 melanoma = system: SK-MEL-28 melanoma
SK-MEL-2 melanoma = system: SK-MEL-2 melanoma
EKVX NSCLC = system: EKVX NSCLC
UO-31 renal = system: UO-31 renal
TK-10 renal = system: TK-10 renal
ACHN renal = system: ACHN renal
CAKI-1 renal = system: CAKI-1 renal
A498 renal = system: A498 renal
CCRF-CEM leukemia = system: CCRF-CEM leukemia
MOLT-4 leukemia = system: MOLT-4 leukemia
SN12C renal = system: SN12C renal

Measured: growth

O=C1c2cccnc2C(=O)c2c1c(C(=O)OCCCN1CCCCC1)c1ccccn21
active: HCT-15 colon -55.5% | HT29 colon -24.2% | SNB-75 CNS -88.7% | SNB-19 CNS -38.2% | U251 CNS -31% | PC-3 prostate -18.2% | SK-MEL-5 melanoma -96.2% | UACC-62 melanoma -51.2% | LOX IMVI melanoma -67.2% | SK-MEL-28 melanoma -20.3% | SK-MEL-2 melanoma -47.3% | EKVX NSCLC -15.6% | UO-31 renal -19.5% | TK-10 renal -11.1% | ACHN renal -55.2% | CAKI-1 renal -24% | CCRF-CEM leukemia -17% | MOLT-4 leukemia -7.64%
inactive: A498 renal 11.1%

CC(C)CSc1oc(-c2ccccc2)nc1S(=O)(=O)c1ccccc1
inactive: HCT-15 colon 93.7% | HT29 colon 86.2% | SNB-75 CNS 89.3% | SNB-19 CNS 102% | U251 CNS 84.2% | PC-3 prostate 79.9% | SK-MEL-5 melanoma 90.7% | UACC-62 melanoma 66.9% | LOX IMVI melanoma 96.1% | SK-MEL-28 melanoma 115% | SK-MEL-2 melanoma 95.9% | EKVX NSCLC 88.8% | UO-31 renal 75.7% | TK-10 renal 65.6% | ACHN renal 89.9% | CAKI-1 renal 76.7% | A498 renal 84.9% | CCRF-CEM leukemia 86.9% | MOLT-4 leukemia 76.1%

CCOC(=O)Nc1nc2ccc(SCC(C)C)cc2s1
inactive: HCT-15 colon 25.5% | SNB-75 CNS 74.3% | SNB-19 CNS 49.9% | U251 CNS 34.3% | PC-3 prostate 36.9% | SK-MEL-5 melanoma 34.1% | UACC-62 melanoma 17.3% | LOX IMVI melanoma 36.3% | SK-MEL-28 melanoma 62.3% | SK-MEL-2 melanoma 33.1% | EKVX NSCLC 48.7% | UO-31 renal 37.6% | TK-10 renal 33% | ACHN renal 45.6% | CAKI-1 renal 96.6% | A498 renal 21.5% | CCRF-CEM leukemia 21.5% | MOLT-4 leukemia 31.8%
active: HT29 colon 9.7%

O=C(O)C1CN(c2cccc(Cl)c2)N(c2cccc(Cl)c2)C1=O (stereo unspecified)
inactive: HCT-15 colon 91.8% | HT29 colon 96.2% | SNB-75 CNS 76.9% | SNB-19 CNS 82.8% | U251 CNS 102% | PC-3 prostate 94.6% | SK-MEL-5 melanoma 98% | UACC-62 melanoma 88.5% | LOX IMVI melanoma 88.7% | SK-MEL-28 melanoma 93.1% | SK-MEL-2 melanoma 94.7% | EKVX NSCLC 96.9% | SN12C renal 89% | UO-31 renal 72.2% | TK-10 renal 105% | CAKI-1 renal 92.8% | CCRF-CEM leukemia 107% | MOLT-4 leukemia 88.8%

COc1ccc2c(c1)c(-c1nonc1-c1cn(C)c3ccc(OC)cc13)cn2C
inactive: HCT-15 colon 25.4% | HT29 colon 13.1% | SNB-75 CNS 24% | SNB-19 CNS 36.8% | U251 CNS 33.7% | PC-3 prostate 50.1% | SK-MEL-5 melanoma 38% | UACC-62 melanoma 26.3% | LOX IMVI melanoma 39.7% | SK-MEL-28 melanoma 60.8% | SK-MEL-2 melanoma 41.8% | EKVX NSCLC 47.4% | UO-31 renal 49% | TK-10 renal 71.2% | ACHN renal 51.7% | CAKI-1 renal 31.9% | A498 renal 18.4% | CCRF-CEM leukemia 26.6% | MOLT-4 leukemia 25.4%

COc1cc(N2C(=O)[C@H](c3ccccc3)C2c2ccc(SC)cc2)cc(OC)c1OC (stereo partly specified)
inactive: SNB-75 CNS 69.4% | SNB-19 CNS 30.8% | PC-3 prostate 17.7% | LOX IMVI melanoma 13.4% | SK-MEL-28 melanoma 60.9% | SK-MEL-2 melanoma 31.1% | EKVX NSCLC 33.7% | UO-31 renal 32.5% | TK-10 renal 50.9% | ACHN renal 30.2% | CAKI-1 renal 21.3%
active: HCT-15 colon 1.35% | HT29 colon -9.59% | U251 CNS 7.35% | SK-MEL-5 melanoma -20.7% | UACC-62 melanoma 7.64% | A498 renal -4.14% | CCRF-CEM leukemia 5.22% | MOLT-4 leukemia 2.92%

CCCNc1nc2ccccc2c2c(=O)c3cccc(Cl)c3sc12
inactive: HCT-15 colon 89.7% | HT29 colon 81.8% | SNB-75 CNS 82.3% | SNB-19 CNS 110% | U251 CNS 97.9% | PC-3 prostate 88.5% | SK-MEL-5 melanoma 97.6% | UACC-62 melanoma 84.3% | LOX IMVI melanoma 90.2% | SK-MEL-28 melanoma 115% | SK-MEL-2 melanoma 102% | EKVX NSCLC 85.1% | UO-31 renal 66.9% | TK-10 renal 129% | ACHN renal 92.7% | CAKI-1 renal 71.7% | A498 renal 124% | CCRF-CEM leukemia 92.2% | MOLT-4 leukemia 93.9%

Cc1cc2nc3c4ccccc4n(CCN(C)C)c3nc2cc1C
inactive: SNB-19 CNS 26% | U251 CNS 15.7% | PC-3 prostate 12.9% | UACC-62 melanoma 36.2% | SK-MEL-28 melanoma 20.1% | SK-MEL-2 melanoma 11% | EKVX NSCLC 18.1% | TK-10 renal 26.7% | CCRF-CEM leukemia 10.3%
active: HCT-15 colon -3.11% | HT29 colon 8.23% | SNB-75 CNS 4.8% | SK-MEL-5 melanoma 6.22% | LOX IMVI melanoma -63.2% | UO-31 renal -12% | ACHN renal -26.5% | CAKI-1 renal -3.55% | A498 renal -15.2% | MOLT-4 leukemia 4.73%

N#Cc1c(-c2ccccc2)nc2c(c(-c3ccccc3)nn2-c2ccccc2)c1-c1ccc(N2CCOCC2)cc1
inactive: HCT-15 colon 37.3% | HT29 colon 52.4% | SNB-75 CNS 86.9% | SNB-19 CNS 94.5% | U251 CNS 65.9% | PC-3 prostate 81.7% | SK-MEL-5 melanoma 98.8% | UACC-62 melanoma 106% | LOX IMVI melanoma 51.6% | SK-MEL-28 melanoma 107% | SK-MEL-2 melanoma 102% | EKVX NSCLC 103% | UO-31 renal 70.3% | TK-10 renal 101% | ACHN renal 103% | CAKI-1 renal 81.8% | A498 renal 95.1% | CCRF-CEM leukemia 64.6% | MOLT-4 leukemia 62.7%

O=C(N/N=C/c1ccc(Cl)cc1Cl)c1ccc2nc(-c3ccc(Cl)cc3)[nH]c2c1
inactive: SNB-75 CNS 98.4% | SK-MEL-5 melanoma 36.2% | UACC-62 melanoma 16.8% | SK-MEL-2 melanoma 38.9% | UO-31 renal 21.6% | CAKI-1 renal 61.2% | A498 renal 56.2% | CCRF-CEM leukemia 15.5%
active: HCT-15 colon 4.69% | HT29 colon 1.67% | SNB-19 CNS 4.35% | U251 CNS -15.2% | PC-3 prostate -24.9% | LOX IMVI melanoma -55.9% | SK-MEL-28 melanoma -9.23% | EKVX NSCLC 8.23% | TK-10 renal -4.33% | ACHN renal -20.2% | MOLT-4 leukemia 4.45%

Cc1[nH]c(C(=O)Nc2ccc(C(N)=O)cc2NC(C)C)c(Cl)c1Cl
inactive: HCT-15 colon 92.9% | HT29 colon 106% | SNB-75 CNS 69% | SNB-19 CNS 103% | U251 CNS 91.4% | PC-3 prostate 77.4% | SK-MEL-5 melanoma 88.1% | UACC-62 melanoma 91.4% | LOX IMVI melanoma 96.2% | SK-MEL-28 melanoma 105% | SK-MEL-2 melanoma 101% | EKVX NSCLC 87% | SN12C renal 105% | UO-31 renal 66% | TK-10 renal 120% | CAKI-1 renal 94.1% | CCRF-CEM leukemia 94.2% | MOLT-4 leukemia 86%

O=C(/C=C/c1ccc(Br)cc1)c1ccc(-n2cc(CN3CCN(c4cc5c(cc4F)c(=O)c(C(=O)O)cn5C4CC4)CC3)nn2)cc1
inactive: HCT-15 colon 95% | HT29 colon 91.7% | SNB-75 CNS 93.6% | SNB-19 CNS 86.9% | U251 CNS 71.2% | PC-3 prostate 82% | SK-MEL-5 melanoma 91.1% | UACC-62 melanoma 83% | LOX IMVI melanoma 50.4% | SK-MEL-28 melanoma 107% | SK-MEL-2 melanoma 97.2% | EKVX NSCLC 90.7% | UO-31 renal 65.7% | TK-10 renal 91.4% | ACHN renal 93.7% | CAKI-1 renal 64.4% | A498 renal 57.4% | CCRF-CEM leukemia 56.3% | MOLT-4 leukemia 67.7%

C=CC(=O)NCCOc1cccc(Nc2cc(NCCCNC(=O)C3CCC3)c(Br)cn2)c1
active: HCT-15 colon 1.43% | HT29 colon -15.2% | SNB-75 CNS -69.2% | SNB-19 CNS 5.36% | U251 CNS 0.984% | PC-3 prostate 5.12% | SK-MEL-5 melanoma -41.4% | UACC-62 melanoma -34.7% | LOX IMVI melanoma -25.3% | SK-MEL-28 melanoma -11.9% | SK-MEL-2 melanoma -43.8% | EKVX NSCLC -13.6% | UO-31 renal -42.2% | TK-10 renal -43.4% | ACHN renal 7.24% | CAKI-1 renal -38.2% | A498 renal -54% | CCRF-CEM leukemia 1.92%

O=C(c1ccc(F)c(Cl)c1)N1c2ccccc2Sc2ccccc21
inactive: HCT-15 colon 27.2% | HT29 colon 36.2% | SNB-75 CNS 68.6% | SNB-19 CNS 77% | U251 CNS 39.4% | PC-3 prostate 40.3% | SK-MEL-5 melanoma 34.4% | UACC-62 melanoma 25.7% | LOX IMVI melanoma 41.2% | SK-MEL-28 melanoma 61.7% | SK-MEL-2 melanoma 65.2% | EKVX NSCLC 74.1% | UO-31 renal 72.9% | TK-10 renal 85.2% | ACHN renal 104% | CAKI-1 renal 53.4% | A498 renal 61.7% | CCRF-CEM leukemia 58.4% | MOLT-4 leukemia 44.1%

COc1ccc(-c2nnc(SCC(=O)Nc3ccc(/C(C)=N\O)cc3)n2-c2ccccc2)cc1OC
active: SNB-75 CNS -16.5%
inactive: HCT-15 colon 98.6% | HT29 colon 91.2% | SNB-19 CNS 75.8% | U251 CNS 34.4% | PC-3 prostate 110% | UACC-62 melanoma 82.8% | LOX IMVI melanoma 80.1% | SK-MEL-28 melanoma 87.3% | SK-MEL-2 melanoma 57.6% | EKVX NSCLC 71.1% | SN12C renal 71.8% | UO-31 renal 104% | TK-10 renal 41.1% | ACHN renal 75.5% | CAKI-1 renal 87.4% | A498 renal 91.8% | CCRF-CEM leukemia 98.5% | MOLT-4 leukemia 91.7%

Cn1cc(-c2nonc2-c2c[nH]c3ccccc23)c2ccccc21
active: HT29 colon 5.85% | SNB-75 CNS -18.2% | UACC-62 melanoma 8.21% | A498 renal -13.4% | CCRF-CEM leukemia 7.68% | MOLT-4 leukemia 8.23%
inactive: HCT-15 colon 16.6% | SNB-19 CNS 12.8% | U251 CNS 12.4% | PC-3 prostate 20.7% | LOX IMVI melanoma 23.5% | SK-MEL-28 melanoma 41.6% | SK-MEL-2 melanoma 51.2% | EKVX NSCLC 26% | SN12C renal 23.4% | UO-31 renal 15.6% | TK-10 renal 47.7% | ACHN renal 31.1% | CAKI-1 renal 20.4%
